Experimental findings from the supplement of paper PMC6555819 are described below.

For the assay, the system named is VDR:RXRa (NR concentration 270 nM, RXRa partner concentration 90 nM). Kind of assay: PBM binding z-score (relative to random genomic background probes); higher = stronger binding; sequences stand for … in GC…GCGATTGACAGCGTAGAATGAAGG
On the procedure:
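Protein-binding microarray (Agilent 4x180K custom design, double-stranded 60-nt probes: 5' GC cap, 34-nt variable region, 24-nt constant primer region; full probe sequence given). Purified or IVT nuclear receptor:RXRα heterodimers (3:1 NR:RXRα, mostly 270:90 nM) or homodimers were incubated for 1 h in PBS with 2% milk and no ligand, then detected with Alexa488 antibodies. Fluorescence from o1-orientation probes (~5 replicates averaged) was converted to z-scores against 500 random hg19 background probes. Variable regions are seed direct-repeat (DR0–DR5) sites, all their single-nucleotide variants and half-site ablations.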
Turning to CCTTACGGGTCAGGAGGTTATAGCACGACGAGCG, the PBM binding z-score is 3.14.
On to TCGAGTAGGTTACGGGGGCAGTCAGGGATGAAGA, for which the PBM binding z-score stood at 2.8.
As for CGTACTAGGTCAAAGGACAGTGAAAGGCGACGTA, the figure is 1.33; as for CGTCCAAGGTCAGCAGGTCACTGAAAGCGACGTG, 4.5.
As for TAGCCTAGGTCATTTGGCCAGTATAGTACGCATC, the figure is 2.52; as for ATCGAAAGGTCGAAGGAGAGTATACCCACCCGAA, 2.23.
The figure for TCATATAGGTAATAGGTGAAAGTCGGTGTGGTAA is 0.883.
Consider ATCGAAATGTCGTGAGGTGAGTATACAGAAAGGC, for which the PBM binding z-score was -0.0568.
The figure for CCGAGTAGGTTACGAGGGGGCATTCAGTGCGAAT is 5.35; for TCGAGTAGGTTACGGCGGCATTCAGGGATGAAGA it is -0.251.
The figure for CGAACTAGGTCACCAAGACAGTGAAGAGGTTGGA is 1.49; for CTATGTAGGTTAAGGGGGTCCTTCAGTTTGAAAG it is 3.98.
CCGAGTAGGTTACGAGGGGACATTCAGTGCGAAT: the PBM binding z-score stood at 2.82.
Take CAAACTAGGTCACGAAAGGTCAAAATCGAATGAC: the PBM binding z-score was determined as 6.51.
The figure for CATACACGGTCAGCTAGGCCAGAGTAGGGACGGC is -0.0494; for CCTAGCAGGCGAGGGTCACTCAAGCATTTCGCTT it is 1.59; for CGAACTAGTTCAAGGACAGTGAATCTCCGCACGC it is 0.348.
For the sequence ATAAGTAGGTTAGGGTCATTCAGAAAGTAGGGAA, the PBM binding z-score was determined as 4.88.
The figure for GGAACGAGGGCATTCGAGTTGATAGCATGGCGAT is 3.76; for TCGAGTAGGTTAAGGGGGCATTCAGGGATGAAGA it is 3.35.
The figure for TCGAGAAGGTTACGGGGGCATTCAGGGATGAAGA is 4.82; for CGAACTAGGTCACCAGGACAGTGACGAGGTTGGA it is 2.13.
As for ATCGAAAGGTCGACGAGTTGAGTATACACCGTTT, the figure is 6.08.
Regarding CTATGTAGGATAAGGGGGTCATTCAGTTTGAAAG, the PBM binding z-score came to 6.5.
As for ATCGAAAGGTCGTGAGGTGAGTTTACAGAAAGGC, the figure is 4.49.
For the sequence CGAACCAGGTCACCAGGACAGTGAAGAGGTTGGA, the PBM binding z-score was 3.17.
The figure for GATACAGGGTGAGCTAGAGGCCAGAGTATGGAAA is -0.523; for TCGAGTAGGTTACGGGGGCATGCAGGGATGAAGA it is 3.43.
ATCTGTAGGTTAGGGTCATTCAGAAAGTAGGGAA had a PBM binding z-score of 4.35.
As for CAAACTAGGTCACAGAGGGCAAAGTCCGTGCGTA, the PBM binding z-score turned out to be 7.09.
As for CGAACTAGGTCACCAGGACAGTGATGAGGTTGGA, the figure is 2.17.
The figure for AGTCAAAGTTCACTAGGTTACGTAAGATTCAGCT is 4.71.
The figure for TGAATGAGGTCAAAGATCAGGGAACGTGGCGTCG is 5.6.
CGAACTAGGTCACCAGGACAGTTAAGAGGTTGGA yielded a PBM binding z-score of 2.11.
In the case of CCTAGTAGGTTATGGGGCATTCAGGCAACGGTGA, the PBM binding z-score was 0.233.
As for ATATGTAGGTTAGGGTCATGCAGAAAGTAGGGAA, the figure is 4.36; as for CAAACCAGGTCACGAAAGGTCAAAGTCGAATGAC, 7.16; as for TCGAGTAGCTTACGGGGGCATTCAGGGATGAAGA, 2.45.
As for CGAACTAGGTAAAAGGACAGTGAAAGGCGACGTA, the figure is -0.189; as for CAATCTAGGTCAAAGGTCAAAGTCGAGCCAACCA, 6.74.
